According to PubChem BioAssay (NCATS):
Inconclusive results are not listed. Where a call stands in place of a potency, no number is given. Calls of active or inactive are those of the source. The call rests on the fitted dose curve.

Experiment: Natriuretic polypeptide receptor (hNpr1) antagonism - Pilot counterscreen GloSensor control cell line (AID 1347045)
Conditions: HEK293 cGMP GloSensor cells, SNP-stimulated luminescence, 20 min; series mostly up to 38.3 µM
Outline: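 HEK293 cells carrying the GloSensor cGMP sensor (GIP/pGS-40F) were loaded with 2% GloSensor reagent for 2 h, exposed to compounds for 30 min, and then stimulated with 50 uM sodium nitroprusside for 20 min at room temperature.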
Potency means the concentration at half of the fitted maximal effect.

SMILES | Potency
CCCCCN(C)CCC(O)(P(=O)(O)O)P(=O)(O)O | inactive
O=c1c(-c2ccc(O)cc2)coc2cc(O)ccc12 | inactive
CC1(C)CCC2=C(O1)c1ccccc1C(=O)C2=O | 14.7 µM (active)
COc1ccc(Cc2nccc3cc(OC)c(OC)cc23)cc1OC | inactive
